Values joined by “and” are separate entries in the source; they are usually repeats but may differ in a detail not shown here. Equal entries are not always repeated. The campaign covered roughly 5,500 compounds. About 2,000 (36%) were called active. Another 18% or so got no clear call; they are omitted. Cut-off read from the data, not from the text of the source: active = normalized growth mostly below about 0.91 (no sharp cut-off); inconclusive = no clear call, values can overlap the other calls; inactive = mostly above about 0.92. The list shows a part of the results.
Experiment: chemical genetic growth profiling, strain panel (AID 1159580);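 note: tested at 20 µM; growth read once vehicle control cultures reached saturation at 30 °C; 1 = growth at the plate median or of vehicle wells; lower values mean less growth of the strain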
Settings: S. cerevisiae deletion strains, growth OD

Measured: normalized growth

CCC(N)C(O)c1ccc(O)c(O)c1 (configuration not stated)
inactive: locus YAL013W, strain DEP1, hits give low values 1.02 | locus YAL021C, strain ccr4, hits give low values 1 | locus YAL026C, strain drs2, hits give low values 0.987 | locus YAL030W, strain snc1, hits give low values 0.986 | locus YBL061C, strain skt5, hits give low values 0.99 | locus YBR009C, strain hhf1, hits give low values 0.986 | locus YBR021W, strain FUR4, hits give low values 0.995 | locus YBR023C, strain chs3, hits give low values 0.994 | locus YBR171W, strain sec66, hits give low values 0.976 | locus YBR229C, strain ROT2, hits give low values 1.02 | locus YBR231C, strain swc5, hits give low values 0.984 | locus YBR279W, strain paf1, hits give low values 0.991 | locus YCL011C, strain gbp2, hits give low values 0.996 | locus YCL016C, strain dcc1, hits give low values 0.998 | locus YCL029C, strain bik1, hits give low values 0.992 | locus YCL061C, strain MRC1, hits give low values 0.991 | locus YCL069W, strain vba3, hits give low values 1 | locus YCR088W, strain abp1, hits give low values 0.997 | locus YDL005C, strain med2, hits give low values 0.993 | locus YDL035C, strain GPR1, hits give low values 1.02 | locus YDL040C, strain nat1, hits give low values 0.99 | locus YDL074C, strain BRE1, hits give low values 1 | locus YDL101C, strain DUN1, hits give low values 1.01 | locus YDL134C, strain PPH21, hits give low values 1 | locus YDL185W, strain tfp1, hits give low values 0.968 | locus YDL192W, strain arf1, hits give low values 0.998 | locus YDR001C, strain nth1, hits give low values 0.99 | locus YDR069C, strain doa4, hits give low values 0.981 | locus YDR101C, strain arx1, hits give low values 0.995 | locus YDR137W, strain rgp1, hits give low values 1.02 | locus YDR150W, strain NUM1, hits give low values 1.02 | locus YDR159W, strain sac3, hits give low values 0.965 | locus YDR162C, strain NBP2, hits give low values 1.02 | locus YDR195W, strain ref2 0.931 | locus YDR297W, strain sur2, hits give low values 0.991 | locus YDR318W, strain mcm21, hits give low values 0.977 | locus YDR334W, strain swr1, hits give low values 0.994 | locus YDR335W, strain msn5, hits give low values 0.993 | locus YDR388W, hits give low values 0.993 | locus YDR392W, strain spt3, hits give low values 0.934 | locus YDR502C, strain sam2, hits give low values 0.998 | locus YEL003W, strain gim4, hits give low values 0.997 | locus YEL037C, strain rad23, hits give low values 1.02 | locus YEL061C, strain CIN8 (second series), hits give low values 0.988 | locus YEL061C, strain CIN8, hits give low values 1.01 | locus YER015W, strain faa2, hits give low values 0.984 | locus YER016W, strain bim1, hits give low values 0.989 | locus YER110C, hits give low values 0.985 | locus YER111C, strain swi4, hits give low values 0.989 | locus YER155C, strain BEM2 (second series), hits give low values 0.979 | locus YER155C, strain BEM2, hits give low values 1.01 | locus YER167W, strain BCK2, hits give low values 1.03 | locus YFR010W, strain ubp6, hits give low values 0.983 | locus YGL078C, strain dbp3, hits give low values 1 | locus YGL086W, strain mad1, hits give low values 0.988 | locus YGL167C, strain pmr1, hits give low values 0.985 | locus YGL173C, strain kem1, hits give low values 0.998 | locus YGL227W, strain vid30, hits give low values 0.983 | locus YGL240W, strain doc1, hits give low values 0.96 | locus YGL248W, strain PDE1, hits give low values 1.01 | locus YGL253W, strain hxk2, hits give low values 1.01 | locus YGR078C, strain PAC10, hits give low values 0.991 | locus YGR135W, strain pre9, hits give low values 0.993 | locus YGR229C, strain SMI1, hits give low values 1.02 | locus YGR252W, strain gcn5, hits give low values 1.04 | locus YHR013C, strain ard1, hits give low values 0.989 | locus YHR027C, strain rpn1, hits give low values 0.985 | locus YHR030C, strain SLT2, hits give low values 1.01 | locus YHR079C, strain IRE1 (second series), hits give low values 0.986 | locus YHR079C, strain IRE1, hits give low values 1.02 | locus YHR094C, strain hxt1, hits give low values 0.988 | locus YHR129C, strain ARP1, hits give low values 1.01 | locus YHR142W, strain chs7, hits give low values 1.01 | locus YHR200W, strain rpn10, hits give low values 0.994 | locus YIL066C, strain RNR3, hits give low values 1.01 | locus YIL073C, strain SPO22, hits give low values 1.03 | locus YIL125W, strain kgd1, hits give low values 0.995 | locus YIR030C, strain dcg1, hits give low values 0.987 | locus YJL092W, strain hpr5, hits give low values 0.99 | locus YJL095W, strain BCK1 (second series), hits give low values 0.991 | locus YJL095W, strain BCK1, hits give low values 1 and 1.01 | locus YJL115W, strain asf1, hits give low values 0.992 | locus YJL129C, strain trk1, hits give low values 0.993 | locus YJL134W, strain LCB3, hits give low values 1.01 | locus YJL154C, strain vps35, hits give low values 0.993 | locus YJL164C, strain tpk1, hits give low values 0.994 | locus YJL166W, strain qcr8, hits give low values 0.988 | locus YJL168C, strain set2, hits give low values 0.99 | locus YJL187C, strain SWE1 (second series), hits give low values 0.996 | locus YJL187C, strain SWE1, hits give low values 0.983 | locus YJR043C, strain POL32, hits give low values 0.975 | locus YJR066W, strain TOR1, hits give low values 0.983

From PubChem BioAssay AID1159580 (chemical genetic matrix, 2015)
